Growth inhibition, inhibition and outcome data for 20 molecules are collected here from PubChem BioAssay.

A short description of assay [1]: antimalarial activity against Dd2 strain (AID 2302;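 active = growth inhibition above 50% at the single 2 µM test dose, taken to imply half-maximal potency below 2 µM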;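 note: 0% = DMSO untreated growth and 100% = chloroquine plus artemisinin killed control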). The note with it: P. falciparum Dd2 in RBCs, LDH growth readout, 72 h; at 2 µM; active compounds read high.
Assay [2] in a line: HepG2 cytotoxicity, primary screen, cytotoxicity control for P. falciparum antimalarial project, cell-based, ATP luminescence (AID 2303;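 active = inhibition above 50%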;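 note: 0% = DMSO wells and 100% = digitonin-killed cells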). To be noted: HepG2 viability, 24-48 h, at 10 µM, active compounds read high.
Assay [3] deals with L-lactate dehydrogenase (Plasmodium falciparum (isolate CDC / Honduras)) (UniProt Q27743). Put plainly: PfLDH activity inhibition – cell lysate, 3D7 strain, counter-screen for P. falciparum growth inhibition project (AID 2304).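 Note: 0% = vehicle and 100% = reference inhibitor.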 The note with it: P. falciparum 3D7 crude extract, LDH APAD/NBT absorbance; at 2 µM; active compounds read high.
Assay [4] in a line: inhibition of 3D7 malaria parasite growth – strain 3D7 (AID 2306).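 Note: 0% = DMSO wells and 100% = chloroquine plus artemisinin control wells.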 The note with it: P. falciparum 3D7 erythrocytic growth, LDH absorbance, 72 h; at 2 µM; active compounds read high.
For assay [5], the target named is Calcium-dependent protein kinase 1 (Plasmodium falciparum (isolate 3D7)) (UniProt P62344). Put plainly: PfCDPK1 kinase inhibitors, biochemical, TCAMS library (AID 1159585; cut-off not given, nearly all actives have IC50 up to about 0.98 µM;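 note: inhibitors leave more ATP so luminescence rises with inhibition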). To be noted: recombinant PfCDPK1, Kinase-Glo ATP depletion luminescence. In general terms: In Kinase-Glo more light means more ATP remaining.
In assay [6] the target is Plasmodium falciparum protein kinase 6 (PK6, PF3D7_1337100) (UniProt Q8IDW1). Put plainly: PfPK6 kinase inhibitors, biochemical, TCAMS library (AID 1159586). The note with it: recombinant PfPK6, Kinase-Glo ATP depletion luminescence.
The target of assay [7] is Protein kinase 7 (PK7), Plasmodium falciparum 3D7 (PF3D7_0213400) (UniProt Q7YTF7). Put plainly: inhibition of Plasmodium PK7 catalytic activity – biochemical, TCAMS antimalarial set, Kinase-Glo luminescence (AID 1159587). The note with it: recombinant PfPK7, Kinase-Glo ATP depletion luminescence.
Assay [8] deals with Calcium-dependent protein kinase 4 (Plasmodium falciparum (isolate 3D7)) (UniProt Q8IBS5). Kind of assay: PfCDPK4 kinase inhibitors, biochemical, TCAMS library (AID 1159588; cut-off not given, nearly all actives have IC50 up to about 0.91 µM). To be noted: recombinant PfCDPK4, Kinase-Glo ATP depletion luminescence.

Each structure is given as a SMILES string. A number with no mark means an inactive call. For some of these results: Results with a measured potency or affinity are listed apart. Activity calls are given as the source filed them. Unless noted, the rule behind the calls is not given here.

L-lactate dehydrogenase (Plasmodium falciparum (isolate CDC / Honduras)), sequence (Q27743 whole entry, looked up): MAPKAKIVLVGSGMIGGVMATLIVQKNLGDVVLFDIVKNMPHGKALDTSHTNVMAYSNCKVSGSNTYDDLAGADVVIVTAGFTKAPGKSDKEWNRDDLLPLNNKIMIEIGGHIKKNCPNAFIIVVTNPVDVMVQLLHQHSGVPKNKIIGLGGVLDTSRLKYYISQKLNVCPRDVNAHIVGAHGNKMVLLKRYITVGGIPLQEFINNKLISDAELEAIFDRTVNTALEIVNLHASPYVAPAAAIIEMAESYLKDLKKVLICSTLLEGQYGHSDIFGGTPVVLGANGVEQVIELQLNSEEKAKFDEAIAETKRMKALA
Calcium-dependent protein kinase 4 (Plasmodium falciparum (isolate 3D7)), sequence (Q8IBS5 whole entry, looked up): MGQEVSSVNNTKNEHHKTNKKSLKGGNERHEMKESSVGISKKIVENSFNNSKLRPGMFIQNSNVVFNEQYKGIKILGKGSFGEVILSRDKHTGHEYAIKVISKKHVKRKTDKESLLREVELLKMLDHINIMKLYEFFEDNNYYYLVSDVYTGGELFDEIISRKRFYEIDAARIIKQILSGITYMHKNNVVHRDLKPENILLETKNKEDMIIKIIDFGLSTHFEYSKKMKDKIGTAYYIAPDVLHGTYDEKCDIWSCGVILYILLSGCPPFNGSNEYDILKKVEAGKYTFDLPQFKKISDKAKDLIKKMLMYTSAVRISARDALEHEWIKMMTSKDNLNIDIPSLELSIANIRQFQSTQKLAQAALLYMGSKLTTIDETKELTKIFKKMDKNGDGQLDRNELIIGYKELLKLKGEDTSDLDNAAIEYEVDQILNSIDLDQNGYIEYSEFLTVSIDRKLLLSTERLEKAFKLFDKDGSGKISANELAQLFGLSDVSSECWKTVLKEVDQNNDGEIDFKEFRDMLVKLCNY
Plasmodium falciparum protein kinase 6 (PK6, PF3D7_1337100), sequence (Q8IDW1 1-305): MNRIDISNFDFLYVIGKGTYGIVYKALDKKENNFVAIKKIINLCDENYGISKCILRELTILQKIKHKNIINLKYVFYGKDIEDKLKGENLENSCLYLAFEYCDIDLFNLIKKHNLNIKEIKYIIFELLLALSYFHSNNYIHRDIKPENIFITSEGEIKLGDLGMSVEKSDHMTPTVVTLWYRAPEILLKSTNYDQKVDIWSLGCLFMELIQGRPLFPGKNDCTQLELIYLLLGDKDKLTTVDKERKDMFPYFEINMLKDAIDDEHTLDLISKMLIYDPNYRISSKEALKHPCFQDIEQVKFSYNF
Calcium-dependent protein kinase 1 (Plasmodium falciparum (isolate 3D7)), sequence (P62344 whole entry, looked up): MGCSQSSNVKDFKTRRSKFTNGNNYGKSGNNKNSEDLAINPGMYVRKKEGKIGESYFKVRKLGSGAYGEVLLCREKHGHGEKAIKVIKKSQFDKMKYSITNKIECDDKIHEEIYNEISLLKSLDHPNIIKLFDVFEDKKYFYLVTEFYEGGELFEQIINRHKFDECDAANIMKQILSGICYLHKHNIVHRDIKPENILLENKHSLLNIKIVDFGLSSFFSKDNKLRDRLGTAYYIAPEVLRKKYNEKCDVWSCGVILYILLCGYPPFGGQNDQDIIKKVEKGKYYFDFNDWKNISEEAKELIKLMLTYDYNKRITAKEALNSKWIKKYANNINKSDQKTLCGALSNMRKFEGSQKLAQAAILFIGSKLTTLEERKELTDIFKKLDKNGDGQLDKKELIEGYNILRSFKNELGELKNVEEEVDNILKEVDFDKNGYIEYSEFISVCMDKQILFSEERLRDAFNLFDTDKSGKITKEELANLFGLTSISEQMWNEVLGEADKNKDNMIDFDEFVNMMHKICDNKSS
Protein kinase 7 (PK7), Plasmodium falciparum 3D7 (PF3D7_0213400), sequence (Q7YTF7 1-343): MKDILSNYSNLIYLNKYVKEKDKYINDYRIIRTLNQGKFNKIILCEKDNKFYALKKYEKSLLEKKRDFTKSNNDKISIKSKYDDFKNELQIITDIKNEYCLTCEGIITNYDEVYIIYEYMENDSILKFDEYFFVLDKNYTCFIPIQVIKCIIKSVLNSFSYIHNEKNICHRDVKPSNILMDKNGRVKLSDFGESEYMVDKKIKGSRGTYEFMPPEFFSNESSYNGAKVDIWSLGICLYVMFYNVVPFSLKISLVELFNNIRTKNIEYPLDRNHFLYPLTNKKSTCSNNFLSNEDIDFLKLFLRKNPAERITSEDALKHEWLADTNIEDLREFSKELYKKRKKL

With `Cc1cc2nc(-c3ccc(C(=O)NCc4ccc(C(C)(C)C)cc4)cc3)[nH]c2cc1C`, the growth inhibition in assay [1] was 59% (active); in assay [4], 101% (active). Moreover, the inhibition in assay [2] is 3%; in assay [3], -3%. For the same molecule, the outcome in assay [5], in assay [6], in assay [7] and in assay [8] was inactive.

For `COc1cc(Nc2nccc(N3CCC(NC(=O)Nc4cccc(C(C)=O)c4)C3)n2)cc(OC)c1OC` (stereo not given), the values for the growth inhibition in assay [1] and in assay [4] were 34% and 91% (active), respectively. The inhibition in assay [2] is 8%; in assay [3], -3%. Further, the result in assay [5], in assay [6], in assay [7] and in assay [8] was inactive.

Take `Cc1cccc2[nH]c(-c3cccc(-c4ccc(NC(=O)CS(C)(=O)=O)cc4)c3)nc12`: the figures for the growth inhibition in assay [1] and in assay [4] were 8% and 85% (active), respectively. In addition, the inhibition is 3% in assay [2] and -8% in assay [3]. Further, the outcome in assay [5], in assay [6], in assay [7] and in assay [8] was inactive.

Turning to `N#Cc1c(N2CCN(c3ccc(F)cc3)CC2)nc(N)c2c(N)nc3c(c12)CC(=O)N3C1CC1`, the growth inhibition in assay [1] is 82% (active); in assay [4], 95% (active). The inhibition is 2% in assay [2] and -8% in assay [3]. For the same molecule, the outcome in assay [5], in assay [6], in assay [7] and in assay [8] was inactive.

As to `CCOc1ccc(NC(C)=O)c(O)c1`, the values for the growth inhibition in assay [1] and in assay [4] were 0% and 96% (active), respectively. Further, the results for the inhibition in assay [2] and in assay [3] were 6% and -1%, respectively. The outcome in assay [5], in assay [6], in assay [7] and in assay [8] was inactive.

For the molecule `COc1ccc2ncc(F)c(CCN3C[C@H](CNCc4ccc5ccccc5c4)[C@H](O)C3)c2n1`, the growth inhibition in assay [1] was 78% (active); in assay [4] it was 100% (active). For the same molecule, the inhibition in assay [2] was 57% (active); in assay [3], -3%. For the same molecule, the outcome in assay [5], in assay [6], in assay [7] and in assay [8] was inactive.

As to `Cc1cc(C(=O)CSc2nc3ccccc3n2-c2ccccc2)c(C)n1C1CCS(=O)(=O)C1` (stereo not given), the growth inhibition was -3% in assay [1] and 92% (active) in assay [4]. The inhibition in assay [2] was -18%; in assay [3] it was 0%. The outcome in assay [5], in assay [6], in assay [7] and in assay [8] was inactive.

On to `COc1cccc(C(=O)NC(c2ccc(Cl)cc2Cl)c2cc(Cl)c3cccnc3c2O)c1` (stereo not given), for which the growth inhibition in assay [1] is 76% (active); in assay [4], 100% (active). Moreover, the inhibition was 37% in assay [2] and -8% in assay [3]. The outcome in assay [5], in assay [6], in assay [7] and in assay [8] was inactive.

As for `Cc1cc(N2CCCC2)nc(Nc2ccc(NC(=O)COc3ccccc3)cc2)n1`, the figures for the growth inhibition in assay [1] and in assay [4] were 86% (active) and 101% (active), respectively. In addition, the figures for the inhibition in assay [2] and in assay [3] were 43% and 4%, respectively. Moreover, the result in assay [5], in assay [6], in assay [7] and in assay [8] was inactive.

Turning to `c1ccc2oc(-c3cc4ccncc4cc3OC3CCNCC3)cc2c1`, the growth inhibition was 96% (active) in assay [1] and 100% (active) in assay [4]. For the same molecule, the values for the inhibition in assay [2] and in assay [3] were 11% and -3%, respectively. Also, the outcome in assay [5], in assay [6], in assay [7] and in assay [8] was inactive.

For `Cc1ccc(C(C)C)c(Oc2ccc3nc(N)nc(N)c3c2)c1`, the growth inhibition in assay [1] is 33%; in assay [4], 96% (active). For the same molecule, the inhibition was 61% (active) in assay [2] and 2% in assay [3]. The result in assay [5], in assay [6], in assay [7] and in assay [8] was inactive.

In the case of `NCc1ccc(CNCc2cccc(-c3cccc(-c4nc5ccccc5[nH]4)c3)c2)cc1`, the growth inhibition is 11% in assay [1] and 101% (active) in assay [4]. In addition, the figures for the inhibition in assay [2] and in assay [3] were 7% and -7%, respectively. Also, the outcome in assay [5], in assay [6], in assay [7] and in assay [8] was inactive.

On to `COc1ccc(CNCc2ccc(-c3cccc(-c4nc5ccc(F)cc5[nH]4)c3)cc2)cc1`, for which the figures for the growth inhibition in assay [1] and in assay [4] were 94% (active) and 102% (active), respectively. For the same molecule, the results for the inhibition in assay [2] and in assay [3] were 33% and 3%, respectively. In addition, the result in assay [5], in assay [6], in assay [7] and in assay [8] was inactive.

With `Cn1c(=O)c2nc(-c3ccc(Cl)cc3)nnc2n(CCCC#N)c1=O`, the growth inhibition in assay [1] is 98% (active); in assay [4] it was 99% (active). Also, the inhibition in assay [2] and in assay [3] was 6% throughout. For the same molecule, the result in assay [5], in assay [6], in assay [7] and in assay [8] was inactive.

In the case of `COc1ccc(Cc2c(C)nc3nc(N)nc(N)c3c2C)cc1OC`, the growth inhibition in assay [1] was -4%; in assay [4], 93% (active). In addition, the inhibition in assay [2] was 66% (active); in assay [3] it was -1%. The outcome in assay [5], in assay [6], in assay [7] and in assay [8] was inactive.

As for `CC(C)c1ccc(CN2CCC(CNC(=O)c3cc(-c4ccc(N(C)C)cc4)cs3)C2)cc1` (stereo not given), the growth inhibition was 32% in assay [1] and 83% (active) in assay [4]. In addition, the inhibition was 36% in assay [2] and 5% in assay [3]. In addition, the result in assay [5], in assay [6], in assay [7] and in assay [8] was inactive.

For the molecule `O=C(NC1CC1)c1ccc(N2CCOc3ccc(Cl)cc32)s1`, the growth inhibition in assay [1] was 73% (active); in assay [4], 94% (active). In addition, the inhibition is 8% in assay [2] and 5% in assay [3]. Moreover, the result in assay [5], in assay [6], in assay [7] and in assay [8] was inactive.

Take `COc1ccc(C(=O)N2CCC3(CC2)C(=O)N(CC(=O)NCC2CCCCC2)CN3c2ccccc2)cc1`: the growth inhibition in assay [1] was 99% (active); in assay [4] it was 100% (active). For the same molecule, the figures for the inhibition in assay [2] and in assay [3] were 18% and 3%, respectively. The outcome in assay [5], in assay [6], in assay [7] and in assay [8] was inactive.

Consider `O=C(C1CCCCC1)N1CCOC(CCN2CCC(c3ccccc3)CC2)(c2ccc(Cl)c(Cl)c2)C1` (stereo not given), for which the growth inhibition in assay [1] is 86% (active); in assay [4], 92% (active). Further, the inhibition in assay [2] and in assay [3] was 6% each time. For the same molecule, the outcome in assay [5], in assay [6], in assay [7] and in assay [8] was inactive.

For the molecule `Cc1ccc(NC(=O)c2cc(Br)cc(N3CCCN(C)CC3)c2)cc1F`, the values for the growth inhibition in assay [1] and in assay [4] were 1% and 87% (active), respectively. Moreover, the inhibition was 15% in assay [2] and -2% in assay [3]. The result in assay [5], in assay [6], in assay [7] and in assay [8] was inactive.

Usually inhibition stands for the drop in the measured response relative to a control, in per cent.
